Bioassay records (PubChem BioAssay)
An excerpt weighted towards active compounds, which were near 12% of everything screened.
G9a block – G9a (human) methyltransferase inhibition | Potency, µM (titrated, usually from 102 µM), most hits filed as inhibitors | G9a H3K9 monomethylation, AlphaScreen, 2 h | 8.8% of 350,000 active; note: nearly all actives have a fitted effect of over 75% in size
Target sequence (Q96KQ7 913-1193 limits assumed): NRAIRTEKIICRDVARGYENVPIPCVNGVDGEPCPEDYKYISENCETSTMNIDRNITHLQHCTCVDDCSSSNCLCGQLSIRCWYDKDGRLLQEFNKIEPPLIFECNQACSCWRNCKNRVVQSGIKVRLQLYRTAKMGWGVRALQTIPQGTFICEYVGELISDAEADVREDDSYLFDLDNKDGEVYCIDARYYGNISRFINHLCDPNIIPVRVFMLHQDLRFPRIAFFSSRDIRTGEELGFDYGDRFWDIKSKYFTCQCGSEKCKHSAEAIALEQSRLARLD
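G9a (20 nM) preincubated 15 min RT with compounds, then 500 nM biotinylated H3K9 peptide and 20 uM SAM added; 2 h RT reaction. Monomethyl-H3K9 product detected by AlphaScreen with anti-H3K9me1 antibody, streptavidin donor and anti-rabbit IgG acceptor beads.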
JMJD2A Tudor – inhibitors of human JMJD2A Tudor domain; Potency, µM (doses to about 114 µM), hits mostly inhibitors; AID 504339; 4.4% of 390,000 active; AlphaScreen JMJD2A-Tudor / H3K4me3 peptide binding; O75164; note: nearly all actives have a fitted effect of over 50% in size
BAZ2B inh – blocks human BAZ2B | Q9UIF8 | AlphaScreen BAZ2B-H3K14Ac peptide displacement | Potency, µM (series often up to 114 µM), actives largely listed as inhibitors | 4.4% of 360,000 active; note: nearly all actives have a fitted effect of over 60% in size
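BAZ2B (50 nM) with biotin-H3(5-23)K14Ac peptide (50 nM) in PBS pH 7.4, 0.01% Tween-20, preformed 30 min, then compound 30 min at room temperature; top concentration 110uM. AlphaScreen streptavidin donor/nickel chelate acceptor beads (10 ug/mL final), 20 min dark, signal read.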
L3MBTL1 inh – inhibitors of human L3MBTL1. Potency, µM (titrated, usually from 57.1 µM), most hits filed as inhibitors. Q9Y468. 0.66% of 230,000 active. AlphaScreen L3MBTL1–H3K9me1 peptide binding. AID 485360; note: nearly all actives have a fitted effect of over 60% in size
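AlphaScreen proximity signal between nickel-chelate acceptor and streptavidin donor beads (final 10 ug/mL) reports binding of 50 nM L3MBTL1 to 75 nM biotin-H3 K9me1 peptide; complex incubated with compounds 30 min at room temperature; cefsulodin titration as control.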
Sfp inh – Sfp phosphopantetheinyl transferase inhibition. Biochemical Sfp PPTase activity, qHTS. Potency, µM, actives largely listed as inhibitors. 3.5% of 310,000 active. AID 1490;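 note: the enzyme is Sfp with the accession as filed and its product quenches rhodamine fluorescence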
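Reaction rates are the 30-min fluorescence difference (ex 525, em 598 nm) in wells containing 15 nM Sfp, 5 uM rhodamine-CoA and 12.5 uM BHQ-2-YbbR at pH 7.6 with 10 mM MgCl2.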
HP1b chromo inh – blocks HP1-beta chromodomain binding to methylated histone tails; 0.56% of 390,000 active; AlphaScreen HP1-beta / biotin-H3K9me3 peptide binding; Potency, µM (doses to about 114 µM), most hits filed as inhibitors; AID 540317; note: nearly all actives have a fitted effect of over 70% in size
Target sequence (P83916 whole entry, looked up): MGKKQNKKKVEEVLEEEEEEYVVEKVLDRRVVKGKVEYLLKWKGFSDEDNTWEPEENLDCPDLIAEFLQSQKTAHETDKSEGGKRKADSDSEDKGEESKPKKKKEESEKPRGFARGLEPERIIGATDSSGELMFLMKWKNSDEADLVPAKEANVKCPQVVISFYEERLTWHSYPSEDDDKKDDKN
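Compound inhibition of the preformed complex between 50 nM HP1-beta and 50 nM biotinylated H3K9me3 peptide was read by AlphaScreen. Buffer was PBS pH 7.4 with 0.01% Tween-20. Incubations ran 30 min at room temperature, with 10 ug/mL donor/acceptor beads.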
Hits are given with their value; [ ] = remark or other dose. Calls come from the whole dose curve; as a rule, active = well fitted curve in the direction sought with a large enough effect; inconclusive = small, poorly fitted or top-dose-only effect, or another doubt; inactive = no such curve, though single readings can be large; an effect the other way counts as inactive or inconclusive.

How did COc1ccc(C2N(c3cc(C)on3)C(=O)C3CCCN32)cc1 (centres undefined) do in these assays?
G9a block: 35.5µM; JMJD2A Tudor: inconclusive; BAZ2B inh: inactive; L3MBTL1 inh: inactive; Sfp inh: inactive; HP1b chromo inh: inactive

What do the screens show for `Nc1c(C(=O)Nc2ccc(Cl)cc2)sc2nc3c(cc12)N1CCC3CC1`?
G9a block: inactive; JMJD2A Tudor: inactive; BAZ2B inh: inactive; HP1b chromo inh: inactive

How did COc1ccc2c3c1O[C@H]1[C@@H](O)C=C[C@H]4C(C2)NCCC341 (some centres undefined) do in these assays?
G9a block: inactive; Sfp inh: inactive

Results for CN1CCN(C(=S)c2ccc([N+](=O)[O-])cc2)CC1 ?
G9a block: 10µM; JMJD2A Tudor: inconclusive; BAZ2B inh: inactive; L3MBTL1 inh: inactive; Sfp inh: 13µM; HP1b chromo inh: inconclusive

Results for C[C@@H]1CC[C@H]2[C@@H](C)C(=O)O[C@@H]3OC4(C)CC[C@@H]1[C@]32OO4 ?
G9a block: inactive; Sfp inh: inactive

What do the screens show for `Cn1c(O)c(C(c2ccncc2)c2c(O)n(C)c(=S)n(C)c2=O)c(=O)n(C)c1=S`?
G9a block: inconclusive; JMJD2A Tudor: inactive; BAZ2B inh: inactive; Sfp inh: inactive; HP1b chromo inh: inactive

Results for O=C(NC(=S)N1C[C@H]2C[C@H](C1)c1cccc(=O)n1C2)c1ccc(Cl)cc1Cl ?
G9a block: 40µM; JMJD2A Tudor: inactive; BAZ2B inh: inactive; L3MBTL1 inh: inactive; Sfp inh: inactive; HP1b chromo inh: inactive

How did O=C(c1ccco1)N1CCN(C(=O)c2ccc(COc3ccc(Cl)cc3Cl)o2)CC1 do in these assays?
JMJD2A Tudor: 89µM; HP1b chromo inh: inactive

Results for Cc1ccc(N)cc1C ?
JMJD2A Tudor: inactive; HP1b chromo inh: inactive

What do the screens show for `COc1ccccc1CNCC(=O)Nc1cc(S(=O)(=O)N2CCCCC2)ccc1C`?
JMJD2A Tudor: 1.8µM; L3MBTL1 inh: inactive; HP1b chromo inh: inconclusive

How did CCCC[C@@H](C)[C@@H](OC(=O)C[C@@H](CC(=O)O)C(=O)O)[C@H](C[C@@H](C)CCCCCC[C@@H](O)C[C@H](O)[C@H](C)N)OC(=O)C[C@@H](CC(=O)O)C(=O)O do in these assays?
Sfp inh: inactive

Results for CCOC(=O)c1cc(CC)sc1/N=C/c1c(O)[nH]c(=S)[nH]c1=O ?
G9a block: inconclusive; JMJD2A Tudor: inactive; BAZ2B inh: inactive; L3MBTL1 inh: inactive; Sfp inh: 8.9µM; HP1b chromo inh: inactive

Results for CCC1(C)OC(c2ccccc2)=C/C(=C/C=C2C(=O)NC(=O)NC2=O)O1 (centres undefined) ?
G9a block: 50µM; JMJD2A Tudor: inconclusive; BAZ2B inh: 40µM; L3MBTL1 inh: inconclusive; Sfp inh: inactive; HP1b chromo inh: inactive

What do the screens show for `Cc1cc([C@@H]2CCCN2C)on1`?
G9a block: inconclusive; Sfp inh: inactive

Results for COc1cc(/C=N/Nc2ccc(S(N)(=O)=O)cc2)cc(OC)c1OC ?
G9a block: inactive; JMJD2A Tudor: inconclusive; BAZ2B inh: inactive; L3MBTL1 inh: inactive; Sfp inh: inactive; HP1b chromo inh: inconclusive

Results for CC/C=C\C/C=C\C/C=C\C/C=C\C/C=C\CCCC(=O)NCCc1ccc(O)c(O)c1 ?
Sfp inh: inactive

What do the screens show for `CCCCOC(=O)N(C)SN(C)C(=O)Oc1cccc2c1OC(C)(C)C2`?
Sfp inh: inactive

Results for COCCN1C(=NCCCOC(C)C)N[C@@H](c2ccccc2)C(C(=O)OC)=C1C ?
JMJD2A Tudor: inconclusive; BAZ2B inh: inactive; L3MBTL1 inh: inactive; Sfp inh: inactive; HP1b chromo inh: inactive

What do the screens show for `CC[C@]1(C2=NCCN2)Cc2ccccc2O1`?
Sfp inh: inactive

Results for COC(=O)c1c(C)n(Cc2ccccc2)c2ccc(O)cc12 ?
G9a block: 8.9µM; JMJD2A Tudor: inactive; BAZ2B inh: inactive; L3MBTL1 inh: inactive; Sfp inh: 50µM; HP1b chromo inh: inactive
